Experimental data: PubChem BioAssay (EPA / NIEHS)
“And” between values parts separate entries of the source, which are not always exact repeats. Identical values can stand only once. Some structures have more than one record in an assay (separate samples or runs), and their calls can disagree. The source made the active and inactive calls. How the source made its calls: active means hit-call score of the fitted dose curve at least 0.9, where 1 is the maximum; inactive means score below 0.9.

What was measured:
[1] = read-out: Interleukin-8 (IL8), CXCL8 (gene 3576); experiment: BSK_MyoF_IL8: BioMAP Diversity Plus: MyoF Assay for Interleukin-8 (IL8) Biomarker Activity (AID 2284261); settings: primary human lung fibroblasts
Method in brief: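 In this multiplexed primary-cell system, fibroblasts from human lung are treated with chemicals, and IL-8 is detected by ELISA at 24 h, with DMSO serving as the negative reference.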

Decorin, DCN (gene 1634) = experiment: BSK_MyoF_Decorin: BioMAP Diversity Plus: MyoF Assay for Decorin Biomarker Activity (AID 2284265); settings: primary human lung fibroblasts
Method in brief: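 Lung fibroblast cultures, 24 h chemical exposure. Decorin by ELISA, positive fitting direction, DMSO baseline.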

[2] = BSK_MyoF_SRB: Viability Assessment in the BioMAP Diversity Plus: MyoF Assay (AID 2284267); settings: primary human lung fibroblasts;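 further: total protein by SRB absorbance in parallel cultures as cytotoxicity measure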
Method in brief: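 Human lung fibroblasts dosed with chemical and assessed 24 h later for overt cytotoxicity in parallel cultures. Total protein quantified by sulforhodamine B staining (0.1% SRB after 10% TCA fixation), read at 560 nm, analysed in positive direction versus DMSO baseline.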

[3] = read-out: Matrix Metallopeptidase 1 (MMP1), MMP1 (gene 4312); experiment: BSK_MyoF_MMP1: BioMAP Diversity Plus: MyoF Assay for Matrix Metallopeptidase 1 (MMP1) Biomarker Activity (AID 2284268); settings: primary human lung fibroblasts
Method in brief: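 MMP1 measured by ELISA 24 h after dosing primary human lung fibroblasts; cytotoxicity checked in parallel cultures by sulforhodamine B total-protein staining read at 560 nm.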

[4] = read-out: TIMP metallopeptidase inhibitor 1 (TIMP1), TIMP1 (gene 7076); experiment: BSK_MyoF_TIMP1: BioMAP Diversity Plus: MyoF Assay for TIMP metallopeptidase inhibitor 1 (TIMP1) Biomarker Activity (AID 2284269); settings: primary human lung fibroblasts
Method in brief: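 Primary human lung fibroblasts, MyoF multiplex system; chemical exposure 24 h; TIMP-1 by ELISA; positive fitting direction vs DMSO control.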

[5] = read-out: Macrophage Inflammatory Protein-1 Alpha (MIP1a), CCL3 (gene 6348); experiment: BSK_IMphg_MIP1a: BioMAP Diversity Plus: IMphg Assay for Macrophage Inflammatory Protein-1 Alpha (MIP1a) Biomarker Activity (AID 2284255); settings: primary human endothelial cells with macrophages
Method in brief: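 Co-culture of human venular endothelial cells and macrophages exposed to compounds for 24 h; MIP-1a measured by ELISA relative to DMSO. Cytotoxicity assessed in parallel cultures by sulforhodamine B total-protein staining at 560 nm.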

CD69, CD69 (gene 969) = experiment: BSK_IMphg_CD69: BioMAP Diversity Plus: IMphg Assay for CD69 Biomarker Activity (AID 2284257); settings: primary human endothelial cells with macrophages
Method in brief: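 Human venular endothelial cells co-cultured with macrophages; CD69 quantified by ELISA 24 h after compound addition. Activity fitted in the positive direction relative to DMSO baseline; cytotoxicity tracked in parallel cultures via SRB total-protein staining.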

[6] = read-out: Monocyte Chemoattractant Protein-1 (MCP1), CCL2 (gene 6347); experiment: BSK_BF4T_MCP1: BioMAP Diversity Plus: BF4T Assay for Monocyte Chemoattractant Protein-1 (MCP1) Biomarker Activity (AID 2284259); settings: primary human bronchial epithelial cells with fibroblasts
Method in brief: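 Co-culture of bronchial epithelial cells and dermal fibroblasts dosed with chemical; MCP-1 measured by ELISA 24 h later. Activity fitted in positive direction versus DMSO; cytotoxicity checked by SRB staining in parallel cultures.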

[7] = read-out: Interleukin-8 (IL8), CXCL8 (gene 3576); experiment: BSK_BF4T_IL8: BioMAP Diversity Plus: BF4T Assay for Interleukin-8 (IL8) Biomarker Activity (AID 2284263); settings: primary human bronchial epithelial cells with fibroblasts
Method in brief: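 Human bronchial epithelial cells with dermal fibroblasts co-culture; IL-8 measured by ELISA 24 hours after dosing, fitted vs DMSO. Cytotoxicity tracked in parallel cultures by SRB total-protein staining.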

[8] = read-out: Interleukin-1 alpha (IL1a), IL1A (gene 3552); experiment: BSK_BF4T_IL1a: BioMAP Diversity Plus: BF4T Assay for Interleukin-1 alpha (IL1a) Biomarker Activity (AID 2284264); settings: primary human bronchial epithelial cells with fibroblasts
Method in brief: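 Human bronchial epithelial cells co-cultured with dermal fibroblasts, dosed and read at 24 h. Secreted/surface IL-1α quantified by ELISA; gain-of-signal fitted relative to DMSO baseline. Parallel SRB total-protein staining tracked cytotoxicity.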

KRT18 (gene 3875) = experiment: BSK_BF4T_Keratin818: BioMAP Diversity Plus: BF4T Assay for Keratin 818 Biomarker Activity (AID 2284266); settings: primary human bronchial epithelial cells with fibroblasts
Method in brief: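 Co-culture of human bronchial epithelial cells and dermal fibroblasts, chemical exposure 24 h. Keratin 8/18 measured by ELISA; positive-direction fit vs DMSO. SRB total protein run in parallel cultures for cytotoxicity.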

[9] = read-out: Matrix Metallopeptidase 1 (MMP1), MMP1 (gene 4312); experiment: BSK_BF4T_MMP1: BioMAP Diversity Plus: BF4T Assay for Matrix Metallopeptidase 1 (MMP1) Biomarker Activity (AID 2284270); settings: primary human bronchial epithelial cells with fibroblasts
Method in brief: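 Co-culture of human bronchial epithelial cells and dermal fibroblasts; MMP-1 levels measured by ELISA 24 hours after chemical dosing, relative to DMSO. Cytotoxicity checked in parallel cultures by SRB total-protein staining.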

[10] = read-out: Matrix Metallopeptidase 3 (MMP3), MMP3 (gene 4314); experiment: BSK_BF4T_MMP3: BioMAP Diversity Plus: BF4T Assay for Matrix Metallopeptidase 3 (MMP3) Biomarker Activity (AID 2284271); settings: primary human bronchial epithelial cells with fibroblasts
Method in brief: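 Co-culture of human bronchial epithelial cells and dermal fibroblasts dosed 24 h; MMP-3 measured by ELISA, positive-direction fit versus DMSO. Cytotoxicity tracked by SRB total-protein staining (560 nm) in parallel cultures.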

[11] = read-out: Tissue plasminogen activator (tPA), PLAT (gene 5327); experiment: BSK_BF4T_tPA: BioMAP Diversity Plus: BF4T Assay for Tissue plasminogen activator (tPA) Biomarker Activity (AID 2284272); settings: primary human bronchial epithelial cells with fibroblasts
Method in brief: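 tPA level quantified by ELISA at 24 h post-treatment in bronchial epithelial/dermal fibroblast co-cultures, gain of signal scored against DMSO baseline. Parallel cultures stained with 0.1% SRB (560 nm) to flag overt cytotoxicity.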

[12] = read-out: Plasminogen Activator Inhibitor-1 (PAI1), SERPINE1 (gene 5054); experiment: BSK_BF4T_PAI1: BioMAP Diversity Plus: BF4T Assay for Plasminogen Activator Inhibitor-1 (PAI1) Biomarker Activity (AID 2284273); settings: primary human bronchial epithelial cells with fibroblasts
Method in brief: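 Co-culture of human bronchial epithelial cells and dermal fibroblasts exposed to compound for 24 h. PAI-1 measured by ELISA; activity fitted in positive direction versus DMSO. Parallel SRB staining assessed overt cytotoxicity.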

[13] = BSK_BF4T_SRB: Viability Assessment in the BioMAP Diversity Plus: BF4T Assay (AID 2284274); settings: primary human bronchial epithelial cells with fibroblasts
Method in brief: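 Co-culture of human bronchial epithelial cells and dermal fibroblasts (BioMAP BF4T) exposed 24 h. Total protein by sulforhodamine B staining (0.1% SRB after 10% TCA fixation, 560 nm) in parallel cultures; fitted vs DMSO.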

[14] = read-out: urokinase Plasminogen Activator (uPA), PLAU (gene 5328); experiment: BSK_BF4T_uPA: BioMAP Diversity Plus: BF4T Assay for urokinase Plasminogen Activator (uPA) Biomarker Activity (AID 2284275); settings: primary human bronchial epithelial cells with fibroblasts
Method in brief: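 Co-culture of human bronchial epithelial cells and dermal fibroblasts; uPA quantified by ELISA 24 hours after dosing, fitted relative to DMSO. Parallel SRB total-protein staining assessed overt cytotoxicity.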

[15] = read-out: Matrix Metallopeptidase 9 (MMP9), MMP9 (gene 4318); experiment: BSK_BF4T_MMP9: BioMAP Diversity Plus: BF4T Assay for Matrix Metallopeptidase 9 (MMP9) Biomarker Activity (AID 2284276); settings: primary human bronchial epithelial cells with fibroblasts
Method in brief: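 Co-culture of human bronchial epithelial cells and dermal fibroblasts dosed for 24 h; MMP-9 quantified by ELISA and fitted upward versus DMSO. Cytotoxicity monitored in parallel cultures by SRB total-protein staining at the biomarker time point.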

[16] = read-out: Interleukin-8 (IL8), CXCL8 (gene 3576); experiment: BSK_IMphg_IL8: BioMAP Diversity Plus: IMphg Assay for Interleukin-8 (IL8) Biomarker Activity (AID 2284277); settings: primary human endothelial cells with macrophages
Method in brief: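 Co-culture of human venular endothelial cells and macrophages exposed to chemicals for 24 h; IL-8 quantified by ELISA and compared against the DMSO baseline, with SRB total-protein staining in parallel cultures for cytotoxicity.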

[17] = read-out: Intercellular Adhesion Molecule 1 (ICAM1), ICAM1 (gene 3383); experiment: BSK_BE3C_ICAM1: BioMAP Diversity Plus: BE3C Assay for Intercellular Adhesion Molecule 1 (ICAM1) Biomarker Activity (AID 2284278); settings: primary human bronchial epithelial cells;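 further: cell-surface ICAM-1 protein level quantified by ELISA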
Method in brief: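 Primary human bronchial epithelial cells were exposed to compound for 24 h, after which cell-surface ICAM-1 was quantified by ELISA. Activity was fitted in the gain-of-signal direction against DMSO as negative control and baseline.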

Measured: AC50

COP(N)(=S)OC
inactive: [1] | Decorin, DCN (gene 1634) | [2] | [3] | [4]

O=P(OCC(Br)CBr)(OCC(Br)CBr)OCC(Br)CBr (stereo not drawn)
inactive: [1] | Decorin, DCN (gene 1634) | [2] | [4]
active: [3] 25.9 µM

O=C(O)C(F)(F)C(F)(F)C(=O)O
inactive: all assays above

O=S(=O)(F)C(F)(F)C(F)(F)C(F)(F)C(F)(F)C(F)(F)C(F)(F)C(F)(F)C(F)(F)F
inactive: all assays above

OCC(F)(F)OC(F)(F)C(F)(F)OC(F)(F)C(F)(F)OC(F)(F)F
active: [5] 21.2 µM | CD69, CD69 (gene 969) 48.6 µM and 7.29 µM | [6] 44.8 µM and 22.6 µM | [7] 42.8 µM and 39.6 µM | [2] 21.9 µM and 21.6 µM | [3] 19.9 µM and 18.3 µM | [4] 22.3 µM and 27.8 µM | [12] 25.6 µM
inactive: [5] | [1] | [8] | Decorin, DCN (gene 1634) | KRT18 (gene 3875) | [9] | [10] | [11] | [12] | [13] | [14] | [15] | [16] | [17]

CCOP(=S)(OCC)SCSc1ccc(Cl)cc1
inactive: [1] | Decorin, DCN (gene 1634) | [2] | [4]
active: [3] 30.1 µM

CCOP(=S)(S)OCC
inactive: [1] | Decorin, DCN (gene 1634) | [2] | [3] | [4]

COP(=O)(CCC(=O)NCO)OC
inactive: [17]

CCCCC(CC)COP(=O)(Oc1ccccc1)Oc1ccccc1 (stereo not drawn)
active: [1] 0.145 µM | Decorin, DCN (gene 1634) 5.87 µM | [2] 8.43 µM | [3] 5.32 µM | [4] 6.48 µM

OCC(F)(F)OC(F)(F)C(F)(F)OC(F)(F)CO
inactive: all assays above
